Data taken from PubChem BioAssay AID1159580 (chemical genetic matrix, 2015).
Where “and” joins values, the source holds several entries; their conditions need not be identical. Equal values may be shown once. Among all 5,500 compounds or so, about 2,000 (36%) were called active. About 18% were inconclusive and are not listed. No stated cut-off is given here; in the data, active means normalized growth mostly below about 0.91 (no sharp cut-off); inconclusive means no clear call, values can overlap the other calls; inactive means mostly above about 0.92. Some of the results follow.

Experiment: chemical genetic growth profiling, strain panel (AID 1159580);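 further: tested at 20 µM; growth read once vehicle control cultures reached saturation at 30 °C; 1 = growth at the plate median or of vehicle wells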
Settings: S. cerevisiae deletion strains, growth OD

Measured: normalized growth

CCCCOc1ccc(CC(=O)NO)cc1
inactive: locus YAL021C, strain ccr4, stronger effect = lower value 0.987 | locus YAL026C, strain drs2, stronger effect = lower value 0.983 | locus YAL030W, strain snc1, stronger effect = lower value 1 | locus YBL061C, strain skt5, stronger effect = lower value 0.996 | locus YBR009C, strain hhf1, stronger effect = lower value 0.953 | locus YBR021W, strain FUR4, stronger effect = lower value 1.02 | locus YBR023C, strain chs3, stronger effect = lower value 0.993 | locus YBR171W, strain sec66, stronger effect = lower value 0.98 | locus YBR229C, strain ROT2, stronger effect = lower value 1 | locus YBR231C, strain swc5, stronger effect = lower value 0.988 | locus YBR279W, strain paf1, stronger effect = lower value 1 | locus YCL011C, strain gbp2, stronger effect = lower value 0.99 | locus YCL016C, strain dcc1, stronger effect = lower value 0.967 | locus YCL029C, strain bik1, stronger effect = lower value 1 | locus YCL061C, strain MRC1, stronger effect = lower value 1.01 | locus YCL069W, strain vba3, stronger effect = lower value 0.973 | locus YCR088W, strain abp1, stronger effect = lower value 1 | locus YDL005C, strain med2, stronger effect = lower value 0.994 | locus YDL035C, strain GPR1, stronger effect = lower value 0.977 | locus YDL040C, strain nat1, stronger effect = lower value 0.998 | locus YDL074C, strain BRE1, stronger effect = lower value 0.964 | locus YDL101C, strain DUN1, stronger effect = lower value 0.99 | locus YDL134C, strain PPH21, stronger effect = lower value 0.965 | locus YDL185W, strain tfp1, stronger effect = lower value 1 | locus YDL192W, strain arf1, stronger effect = lower value 1.01 | locus YDR001C, strain nth1, stronger effect = lower value 0.991 | locus YDR069C, strain doa4, stronger effect = lower value 1 | locus YDR101C, strain arx1, stronger effect = lower value 0.988 | locus YDR137W, strain rgp1, stronger effect = lower value 0.857 | locus YDR150W, strain NUM1, stronger effect = lower value 0.992 | locus YDR159W, strain sac3, stronger effect = lower value 0.96 | locus YDR162C, strain NBP2, stronger effect = lower value 0.99 | locus YDR195W, strain ref2 0.94 | locus YDR297W, strain sur2, stronger effect = lower value 0.992 | locus YDR318W, strain mcm21, stronger effect = lower value 1.01 | locus YDR334W, strain swr1, stronger effect = lower value 1.02 | locus YDR335W, strain msn5, stronger effect = lower value 1.01 | locus YDR388W, stronger effect = lower value 1 | locus YDR392W, strain spt3, stronger effect = lower value 0.935 | locus YDR502C, strain sam2, stronger effect = lower value 0.997 | locus YEL003W, strain gim4, stronger effect = lower value 0.97 | locus YEL037C, strain rad23, stronger effect = lower value 0.993 | locus YEL061C, strain CIN8 (second series), stronger effect = lower value 0.994 | locus YEL061C, strain CIN8, stronger effect = lower value 0.996 | locus YER015W, strain faa2, stronger effect = lower value 1 | locus YER016W, strain bim1, stronger effect = lower value 0.997 | locus YER110C, stronger effect = lower value 1.02 | locus YER111C, strain swi4, stronger effect = lower value 0.996 | locus YER155C, strain BEM2 (second series), stronger effect = lower value 0.939 | locus YER155C, strain BEM2, stronger effect = lower value 0.994 | locus YER167W, strain BCK2, stronger effect = lower value 0.989 | locus YFR010W, strain ubp6, stronger effect = lower value 0.999 | locus YGL078C, strain dbp3, stronger effect = lower value 1 | locus YGL086W, strain mad1, stronger effect = lower value 1 | locus YGL167C, strain pmr1, stronger effect = lower value 1.01 | locus YGL173C, strain kem1, stronger effect = lower value 1.02 | locus YGL227W, strain vid30, stronger effect = lower value 0.993 | locus YGL240W, strain doc1, stronger effect = lower value 0.997 | locus YGL248W, strain PDE1, stronger effect = lower value 0.965 | locus YGL253W, strain hxk2, stronger effect = lower value 0.975 | locus YGR078C, strain PAC10, stronger effect = lower value 0.957 | locus YGR135W, strain pre9, stronger effect = lower value 1 | locus YGR229C, strain SMI1, stronger effect = lower value 0.916 | locus YGR252W, strain gcn5, stronger effect = lower value 0.878 | locus YHR013C, strain ard1, stronger effect = lower value 0.978 | locus YHR027C, strain rpn1, stronger effect = lower value 1.01 | locus YHR030C, strain SLT2, stronger effect = lower value 0.994 and 1.05 | locus YHR079C, strain IRE1 (second series), stronger effect = lower value 1.01 | locus YHR079C, strain IRE1, stronger effect = lower value 1 | locus YHR094C, strain hxt1, stronger effect = lower value 1 | locus YHR129C, strain ARP1, stronger effect = lower value 0.994 | locus YHR142W, strain chs7, stronger effect = lower value 0.961 | locus YHR200W, strain rpn10, stronger effect = lower value 1.01 | locus YIL066C, strain RNR3, stronger effect = lower value 0.915 | locus YIL073C, strain SPO22, stronger effect = lower value 0.974 | locus YIL125W, strain kgd1, stronger effect = lower value 0.997 | locus YIR030C, strain dcg1, stronger effect = lower value 1 | locus YJL092W, strain hpr5, stronger effect = lower value 0.997 | locus YJL095W, strain BCK1 (second series), stronger effect = lower value 1 | locus YJL095W, strain BCK1, stronger effect = lower value 0.959 and 1.01 | locus YJL115W, strain asf1, stronger effect = lower value 1 | locus YJL129C, strain trk1, stronger effect = lower value 0.966 | locus YJL134W, strain LCB3, stronger effect = lower value 0.996 | locus YJL154C, strain vps35, stronger effect = lower value 0.997 | locus YJL164C, strain tpk1, stronger effect = lower value 0.985 | locus YJL166W, strain qcr8, stronger effect = lower value 0.922 | locus YJL168C, strain set2, stronger effect = lower value 1 | locus YJL187C, strain SWE1 (second series), stronger effect = lower value 0.991
